{"source": "PubChem BioAssay (NCATS)", "note": "Records with an inconclusive call do not appear. Activity calls are given as the source filed them. Calls follow the shape of the full dose curve. % is scaled to controls: 0 for no effect and ±100 for the full control effect; potency is read from the fitted curve at half-maximal effect.", "data": [{"experiment": "Cytotoxicity counterscreen for inhibitors of SARS-CoV-2 cell entry (AID 1645845); also: nearly all actives have a fitted effect of over 50% in size", "settings": "cell viability (SARS-CoV-2 entry assay cells); series mostly up to 57.1 µM; activity change, negative = cytotoxicity: at the top concentration", "summary_of_the_method": "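Expi293F/hACE2 cells seeded overnight; cpd pin-transferred in DMSO, 1 h preincubation, + media, 48 h 37 C 5% CO2; ATPLite 1step luminescence; normalized to cells and no cells.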", "values": [{"smiles": "CC1(C)CCC2(CC1)N[C@@H](C(=O)N[C@@H]1CC[C@@H](C(N)=O)OC1)[C@H](c1ccnc(Cl)c1F)[C@]21C(=O)Nc2cc(Cl)ccc21", "outcome": "inactive [at 37.9 µM]"}, {"smiles": "Cc1c(CN2CCN(C(=O)[C@H](C)O)CC2)sc2c(N3CCOCC3)nc(-c3cnc(N)nc3)nc12", "activity change, negative = cytotoxicity": "-13.8% (inactive)"}, {"smiles": "Cc1noc2c1-c1ccccc1C(c1ccc(Cl)cc1)=N[C@H]2CC(N)=O", "outcome": "inactive"}, {"smiles": "CCS(=O)(=O)N1CCN(c2ccc(Nc3ncc(C(N)=O)c(NC4CC4)n3)cc2)CC1", "Potency": "25.1 µM (active)"}, {"smiles": "CN(Cc1ccccc1)C(=O)c1ccc(S(=O)(=O)Nc2ccccc2)cc1", "outcome": "inactive"}, {"smiles": "Cc1cc(C)c(CNC(=O)c2cc(-c3ccc(CN4CCOCC4)cc3)cc3c2cnn3C2CCCC2)c(=O)[nH]1", "activity change, negative = cytotoxicity": "4.72% (inactive)"}, {"smiles": "Cn1cncc1C(N)(c1ccc(Cl)cc1)c1ccc2c(c1)c(-c1cccc(Cl)c1)cc(=O)n2C", "note": "(centres undefined)", "Potency": "8.91 µM (active)"}, {"smiles": "O=C(O)/C(S)=C/c1ccc(I)cc1", "activity change, negative = cytotoxicity": "1.15% (inactive)"}, {"smiles": "C[C@@H]1CCN(C(=O)N2CCCC2)C[C@@H]1N(C)c1ncnc2[nH]ccc12", "outcome": "inactive"}, {"smiles": "CC[C@@H]1[C@H](F)C(=O)N[C@@H]1COc1nccc2cc(C(N)=O)c(OC)cc12", "outcome": "inactive"}, {"smiles": "C=CC(=O)N1CCC(C2CCNc3c(C(N)=O)c(-c4ccc(Oc5ccccc5)cc4)nn32)CC1", "note": "(centres undefined)", "activity change, negative = cytotoxicity": "-19.4% (inactive)"}, {"smiles": "Cc1ccc(-n2nc(C(C)(C)C)cc2NC(=O)NCc2cc(F)ccc2Oc2ccc3c(cnn3CCO)c2)cc1", "activity change, negative = cytotoxicity": "-20.8% (inactive)"}, {"smiles": "O=C(NCc1cccc(O)c1)Nc1nc(-c2ccncc2)cs1", "activity change, negative = cytotoxicity": "-15.4% (inactive)"}, {"smiles": "COc1cc(N2CCC(N3CCN(C)CC3)CC2)ccc1Nc1ncnc(Nc2ccccc2S(=O)(=O)C(C)C)n1", "activity change, negative = cytotoxicity": "-5.36% (inactive)"}, {"smiles": "NC(=O)c1cc(F)cc2c1C(=O)N(C1CCN(C3CCC(F)(F)CC3)CC1)C2", "outcome": "inactive"}, {"smiles": "O=C(Cc1cccc(OC(F)(F)F)c1)Nc1ccc(CCCCc2nnc(NC(=O)Cc3ccccn3)s2)nn1", "activity change, negative = cytotoxicity": "1.82% (inactive)"}, {"smiles": "CN(C)c1cc(NC(=O)CNC(C)(C)C)c(O)c2c1C[C@H]1C[C@H]3[C@H](N(C)C)C(=O)C(C(N)=O)=C(O)[C@]3(O)C(=O)C1=C2O", "activity change, negative = cytotoxicity": "-0.326% (inactive)"}, {"smiles": "CNC(=O)[C@H](Cc1c[nH]c2ccccc12)NC(=O)[C@@H](CC(=O)NO)CC(C)C", "outcome": "inactive"}, {"smiles": "Cc1cc(Nc2ncnc3ccc(NC4=NC(C)(C)CO4)cc23)ccc1Oc1ccn2ncnc2c1", "activity change, negative = cytotoxicity": "-9.28% (inactive)"}, {"smiles": "Cc1cccc(-c2[nH]ncc2-c2ccc(F)c(-c3cnn(CCO)c3)c2)n1", "activity change, negative = cytotoxicity": "-3.01% (inactive)"}, {"smiles": "O=c1cc(N2CCOCC2)oc2c(-c3ccc4c(c3)OCCO4)csc12", "activity change, negative = cytotoxicity": "-24.7% (inactive)"}, {"smiles": "COc1cc2c(cc1OC(C)C)[C@H](c1ccc(Cl)cc1)N(c1ccc(N(C)CC3CCC(N4CCN(C)C(=O)C4)CC3)cc1)C(=O)C2", "note": "(some centres undefined)", "outcome": "inactive"}, {"smiles": "CCCCC[C@H](O)/C=C/[C@H]1[C@H](O)CC(=O)[C@@H]1CCCCCCC(=O)O", "outcome": "inactive"}, {"smiles": "CN(C)C/C=C/C(=O)Nc1cc2c(Nc3ccc(F)c(Cl)c3)ncnc2cc1O[C@H]1CCOC1", "activity change, negative = cytotoxicity": "1.91% (inactive)"}, {"smiles": "Cc1c(-c2c(-c3ccc(F)o3)sc3ncnc(O[C@@H](Cc4ccccc4OCc4ccnn4CC(F)(F)F)C(=O)O)c23)ccc(OCCN2CCN(C)CC2)c1Cl", "outcome": "inactive"}, {"smiles": "CCCC(CCC)C(=O)Nc1ccn([C@@H]2O[C@H](CO)[C@@H](O)C2(F)F)c(=O)n1", "activity change, negative = cytotoxicity": "-14.9% (inactive)"}, {"smiles": "O=C(C(c1ccccc1)c1ccccc1)N1CCN(CC(O)COc2cccc3ncccc23)CC1", "note": "(centres undefined)", "activity change, negative = cytotoxicity": "-23.9% (inactive)"}, {"smiles": "COc1cc(N2CCN(C)CC2)ccc1Nc1ncc2c(n1)N(C)c1ccccc1C(=O)N2C", "activity change, negative = cytotoxicity": "-4.56% (inactive)"}, {"smiles": "O=C(C1CC1)N1CC[C@@H](Cc2n[nH]c(=O)n2-c2ccc(-c3ccc4occc4c3)cc2)C1", "Potency": "4.47 µM (active)"}, {"smiles": "CSC[C@H]1CN(Cc2c[nH]c3c(N)ncnc23)C[C@@H]1O", "activity change, negative = cytotoxicity": "-5.66% (inactive)"}, {"smiles": "Cc1nc(-c2cccnc2)sc1C(=O)Nc1ccccc1-c1cn2c(CN3CCOCC3)csc2n1", "outcome": "inactive"}, {"smiles": "COc1ccc2nc3n[nH]c(C)c3c(NCCOCCO)c2c1", "activity change, negative = cytotoxicity": "-10.7% (inactive)"}, {"smiles": "O=C1CC(c2c[nH]c3ccc(F)cc23)C(=O)N1", "note": "(centres undefined)", "outcome": "inactive"}, {"smiles": "C=C1C(=O)OC2/C=C(/C)CC/C=C(/C)CCC12", "note": "(centres undefined)", "activity change, negative = cytotoxicity": "1.64% (inactive)"}, {"smiles": "COc1ccc(CNC(=O)c2cc(-c3cncc(Cl)c3)cnc2-c2ccccn2)nc1OC", "outcome": "inactive"}, {"smiles": "CC1(C)OCCn2c1nc1c(N3CCOCC3)nc(-c3cnc(N)nc3)nc12", "activity change, negative = cytotoxicity": "-15.8% (inactive)"}, {"smiles": "Cc1cc(C(=O)Nc2cc(Oc3ccc4nc(NC(=O)C5CC5)cn4n3)ccc2C)n(C)n1", "activity change, negative = cytotoxicity": "-27.6% (inactive)"}, {"smiles": "Cc1noc(C)c1-c1ccc(-c2cc(C(N)=O)c(NC(N)=O)s2)c(O[C@H]2CCNC2)c1", "activity change, negative = cytotoxicity": "-21.4% (inactive)"}, {"smiles": "C=C1CCC2[C@](C)(CO)C(O)CC[C@]2(C)C1C/C=C1/C(=O)OCC1O", "note": "(some centres undefined)", "activity change, negative = cytotoxicity": "-21% (inactive)"}]}]}
